Test [1] in a line: NCI Yeast Anticancer Drug Screen. Data for the rad50 strain (AID 155).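 Further: 0% = growth of vehicle-only cultures of the same strain.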 Particulars: S. cerevisiae rad50 strain growth inhibition, hits give high values. The essentials:
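Relative growth inhibition (compound vs vehicle) was measured in yeast with a defined repair-gene alteration.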

Test [2] is described as follows: NCI Yeast Anticancer Drug Screen. Data for the mec2-1 strain (AID 157). The settings on record: S. cerevisiae mec2-1 strain, hits give high values. The essentials: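 Each compound was tested on mec2-1 yeast, a strain altered in DNA damage repair or cell cycle control. Growth inhibition is reported relative to vehicle.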
Test [3] can be described thus: NCI Yeast Anticancer Drug Screen. Data for the sgs1 mgt1 strain (AID 161).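 Further: 0% = growth of cultures given vehicle only.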 Particulars: S. cerevisiae sgs1 mgt1 strain, hits give high values. The essentials: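 Inhibition of yeast growth, normalised to vehicle-treated controls, is reported for a strain bearing genetic alterations in DNA damage repair.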
The nature of test [4]: NCI Yeast Anticancer Drug Screen. Data for the cln2 rad14 strain (AID 165).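 Further: 0% = growth equal to vehicle treated cultures.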 Particulars: S. cerevisiae cln2 rad14 strain, hits give high values. The essentials: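 Test compounds were added to cln2 rad14 yeast cultures; inhibition of growth was then determined by comparison with vehicle treatment.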
Test [5] is described as follows: NCI Yeast Anticancer Drug Screen. Data for the bub3 strain (AID 167). Particulars: S. cerevisiae bub3 mutant strain, hits give high values. The essentials:
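Screening used yeast with an engineered genetic alteration affecting cell cycle control. Compound-exposed cultures were compared with vehicle cultures, and reduced growth was taken as inhibition.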

Test [6] is described as follows: NCI Yeast Anticancer Drug Screen. Data for the mlh1 rad18 strain (AID 175). The settings on record: S. cerevisiae mlh1 rad18 strain growth inhibition, hits give high values. The essentials: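 Inhibition values reflect reduced growth of mutant yeast versus vehicle-treated controls following compound exposure; the mutations affect DNA damage repair.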
[7] abbreviates: at 5.0 µM (retest, dose inferred, filed as 0.5).
Where [8] appears, read: at 50.0 µM (retest, dose inferred, filed as 5.0).

SMILES strings stand for the structures. About 79,000 compounds went through this panel and 15% of them were active in at least one assay; those are over-represented in the sample as a whole. Unmarked numbers belong to inactive results. Calls of active or inactive are those of the source. No stated cut-off is given here; in the data, active means growth inhibition above about 70%; inactive means the rest.

Regarding `CC(C)c1ccc(C(c2c(O)c3ccccc3oc2=O)c2c(O)c3ccccc3oc2=O)cc1`, the growth inhibition in test [1] (setting [7]) was 3%; in test [1] (setting [8]) it was 91% (active); in test [1] (at 50.0 µM), 98.5% (active); in test [2] (setting [7]), -5%; in test [2] (setting [8]), 95% (active); in test [2] (at 50.0 µM) it was 97.9% (active). For the same compound, the growth inhibition in test [3] (setting [7]) was -10%; in test [3] (setting [8]) it was 95% (active); in test [3] (at 50.0 µM) it was 98.7% (active); in test [4] (setting [7]), -4%; in test [4] (setting [8]), 98% (active); in test [4] (at 50.0 µM), 99.3% (active). Moreover, the growth inhibition was -9% in test [5] (setting [7]); 92% (active) in test [5] (setting [8]); 98.6% (active) in test [5] (at 50.0 µM); -11% in test [6] (setting [7]); 97% (active) in test [6] (setting [8]); 98.4% (active) in test [6] (at 50.0 µM).
With `O=C(O)C(Br)C(Br)C(=O)O.[Ag]` (configuration not stated), the growth inhibition in test [1] (setting [7]) was 99% (active); in test [1] (setting [8]) it was 99% (active); in test [1] (at 50.0 µM), 98.8% (active); in test [2] (setting [7]), 100% (active); in test [2] (setting [8]) it was 100% (active); in test [2] (at 50.0 µM), 99.3% (active). Also, the growth inhibition in test [3] (setting [7]) was 99% (active); in test [3] (setting [8]), 100% (active); in test [3] (at 50.0 µM) it was 98.7% (active); in test [4] (setting [7]) it was 97% (active); in test [4] (setting [8]), 99% (active); in test [4] (at 50.0 µM), 99.1% (active). Besides, the growth inhibition was 99% (active) in test [5] (setting [7]); 99% (active) in test [5] (setting [8]); 98.8% (active) in test [5] (at 50.0 µM); 99% (active) in test [6] (setting [7]); 99% (active) in test [6] (setting [8]); 99.2% (active) in test [6] (at 50.0 µM).
On to `Cc1ccc(C(=O)C2C(c3ccccc3)N2C2CCCCC2)cc1` (configuration not stated), for which the growth inhibition in test [1] (setting [7]) is 0%; in test [1] (setting [8]), 95% (active); in test [1] (at 50.0 µM) it was 11.1%; in test [2] (setting [7]), -8%; in test [2] (setting [8]), 88% (active); in test [2] (at 50.0 µM), 7.95%. In addition, the growth inhibition in test [3] (setting [7]) is -1%; in test [3] (setting [8]), 89% (active); in test [3] (at 50.0 µM), 57.5%; in test [4] (setting [7]) it was -20%; in test [4] (setting [8]) it was 96% (active); in test [4] (at 50.0 µM), 0.3%. Also, the growth inhibition in test [5] (setting [7]) is -8%; in test [5] (setting [8]), 85% (active); in test [5] (at 50.0 µM), 19.8%; in test [6] (setting [7]) it was 2%; in test [6] (setting [8]), 92% (active); in test [6] (at 50.0 µM) it was 71.6% (active).
Take `CCC[CH2][Sn]1([CH2]CCC)[O]C(=O)c2cccc(OC)c2[O]1`: the growth inhibition in test [1] (setting [7]) was 93% (active); in test [1] (setting [8]), 99% (active); in test [1] (at 50.0 µM), 97.8% (active); in test [2] (setting [7]) it was 95% (active); in test [2] (setting [8]), 99% (active); in test [2] (at 50.0 µM), 98% (active). For the same compound, the growth inhibition in test [3] (setting [7]) is 93% (active); in test [3] (setting [8]) it was 98% (active); in test [3] (at 50.0 µM), 99.2% (active); in test [4] (setting [7]), 93% (active); in test [4] (setting [8]), 98% (active); in test [4] (at 50.0 µM), 98.4% (active). Besides, the growth inhibition was 94% (active) in test [5] (setting [7]); 97% (active) in test [5] (setting [8]); 98.4% (active) in test [5] (at 50.0 µM); 88% (active) in test [6] (setting [7]); 98% (active) in test [6] (setting [8]); 98.9% (active) in test [6] (at 50.0 µM).
For the compound `Nc1cccc([As]=S)c1` (configuration not stated), the growth inhibition in test [1] (setting [7]) was 7%; in test [1] (setting [8]), 99% (active); in test [1] (at 50.0 µM) it was 98.5% (active); in test [2] (setting [7]), 11%; in test [2] (setting [8]), 99% (active); in test [2] (at 50.0 µM), 98.9% (active). In addition, the growth inhibition in test [3] (setting [7]) was -9%; in test [3] (setting [8]) it was 100% (active); in test [3] (at 50.0 µM), 91.5% (active); in test [4] (setting [7]), 13%; in test [4] (setting [8]) it was 98% (active); in test [4] (at 50.0 µM), 96.9% (active). Further, the growth inhibition in test [5] (setting [7]) is -4%; in test [5] (setting [8]) it was 99% (active); in test [5] (at 50.0 µM) it was 98.8% (active); in test [6] (setting [7]), 15%; in test [6] (setting [8]) it was 99% (active); in test [6] (at 50.0 µM), 98.8% (active).
In the case of `O=NNc1c[nH]c(=O)[nH]c1=O`, the growth inhibition in test [1] (setting [7]) was 1%; in test [1] (setting [8]) it was 69%; in test [1] (at 50.0 µM) it was 72.6% (active); in test [2] (setting [7]), 0%; in test [2] (setting [8]), 14%; in test [2] (at 50.0 µM), 5.85%. Further, the growth inhibition was -1% in test [3] (setting [7]); 29% in test [3] (setting [8]); 17.1% in test [3] (at 50.0 µM); -5% in test [4] (setting [7]); 12% in test [4] (setting [8]); 4.3% in test [4] (at 50.0 µM). Further, the growth inhibition was -1% in test [5] (setting [7]); -12% in test [5] (setting [8]); 0.3% in test [5] (at 50.0 µM); 3% in test [6] (setting [7]); 39% in test [6] (setting [8]); 21.1% in test [6] (at 50.0 µM).
Turning to `[Cl][Hg][c]1ccco1`, the growth inhibition was 99% (active) in test [1] (setting [7]); 99% (active) in test [1] (setting [8]); 99.5% (active) in test [1] (at 50.0 µM); 100% (active) in test [2] (setting [7]); 99% (active) in test [2] (setting [8]); 99.5% (active) in test [2] (at 50.0 µM). In addition, the growth inhibition was 100% (active) in test [3] (setting [7]); 100% (active) in test [3] (setting [8]); 99.7% (active) in test [3] (at 50.0 µM); 99% (active) in test [4] (setting [7]); 99% (active) in test [4] (setting [8]); 99% (active) in test [4] (at 50.0 µM). Also, the growth inhibition in test [5] (setting [7]) was 100% (active); in test [5] (setting [8]) it was 100% (active); in test [5] (at 50.0 µM), 99.4% (active); in test [6] (setting [7]), 99% (active); in test [6] (setting [8]), 99% (active); in test [6] (at 50.0 µM) it was 99.2% (active).
As to `CC12C(=O)C=CCC1=CCC1C2CCC2(O)C(=O)OC3(C)C4CC5(C)C(COC16OC23C5C6=O)C(=O)O4` (configuration not stated), the growth inhibition in test [1] (setting [7]) was 11%; in test [1] (setting [8]), 51%; in test [1] (at 50.0 µM), 78.8% (active); in test [2] (setting [7]) it was 24%; in test [2] (setting [8]), 35%; in test [2] (at 50.0 µM), 55.7%. The growth inhibition in test [3] (setting [7]) is 19%; in test [3] (setting [8]), 31%; in test [3] (at 50.0 µM), 54.4%; in test [4] (setting [7]) it was 3%; in test [4] (setting [8]) it was 18%; in test [4] (at 50.0 µM), 30.4%. Further, the growth inhibition in test [5] (setting [7]) is 14%; in test [5] (setting [8]), 56%; in test [5] (at 50.0 µM), 69.6%; in test [6] (setting [7]), 32%; in test [6] (setting [8]) it was 64%; in test [6] (at 50.0 µM), 62.5%.
Turning to `Cc1c(=O)n(O)c2ccccc2[n+]1[O-]`, the growth inhibition in test [1] (setting [7]) was 4%; in test [1] (setting [8]), 21%; in test [1] (at 50.0 µM), 4.05%; in test [2] (setting [7]), 4%; in test [2] (setting [8]) it was 31%; in test [2] (at 50.0 µM) it was 0.75%. Besides, the growth inhibition in test [3] (setting [7]) was 4%; in test [3] (setting [8]), 24%; in test [3] (at 50.0 µM), 7.3%; in test [4] (setting [7]) it was 4%; in test [4] (setting [8]), 14%; in test [4] (at 50.0 µM) it was 32.5%. The growth inhibition is 1% in test [5] (setting [7]); 16% in test [5] (setting [8]); 12.6% in test [5] (at 50.0 µM); 5% in test [6] (setting [7]); 51% in test [6] (setting [8]); 16.5% in test [6] (at 50.0 µM).
